The structures appear in SMILES notation. The whole screen tested about 650,000 compounds, of which about 6,800 (1%) were called active. For the sample, actives were picked, then their nearest neighbours and some compounds at random. Unmarked numbers belong to inactive results. No stated cut-off is given here; in the data, active means activation above about 4.9%; inactive means the rest.

Consider 58 molecules from PubChem BioAssay AID1508602 (The Scripps Research Institute Molecular Screening Center, 2020).

The target of this test is G-protein coupled receptor 151 (Homo sapiens) (UniProt Q8TDV0). Put plainly: activates the human receptor GPR151, primary screen, cell-based, PathHunter beta-arrestin, luminescence (AID 1508602).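 Further: 0% = median of compound wells and 100% = cells with positive control.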 As to conditions: PathHunter beta-arrestin GPR151 cells, at 11.2 µM, stronger effect = higher value.
Sequence of G-protein coupled receptor 151 (Homo sapiens) (Q8TDV0 whole entry, looked up): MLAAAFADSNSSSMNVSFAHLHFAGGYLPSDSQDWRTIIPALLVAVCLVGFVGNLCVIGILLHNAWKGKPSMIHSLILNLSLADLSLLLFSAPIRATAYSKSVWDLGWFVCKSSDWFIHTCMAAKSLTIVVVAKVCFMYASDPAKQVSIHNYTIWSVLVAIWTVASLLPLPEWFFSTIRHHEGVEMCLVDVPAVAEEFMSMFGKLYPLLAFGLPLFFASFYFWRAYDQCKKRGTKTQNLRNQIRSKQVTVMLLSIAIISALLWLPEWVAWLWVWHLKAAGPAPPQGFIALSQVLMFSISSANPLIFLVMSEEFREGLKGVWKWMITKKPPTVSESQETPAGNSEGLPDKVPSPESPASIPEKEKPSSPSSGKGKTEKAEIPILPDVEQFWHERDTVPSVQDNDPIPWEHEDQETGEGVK
`CCOC(=O)c1oc2ccc(C=O)c(Cl)c2c1C`: the activation is 0.651%.

Consider `CCc1ccc(N2N=C(C)/C(=C\c3ccc(-c4ccc5c(c4)C(=O)NC5=O)o3)C2=O)cc1`, for which the activation is 6.36% (active).

`C=CCN(CC=C)C(=O)CSc1nnc2c3ccccc3n(C)c2n1`: the activation was 0.64%.

For the molecule `CCOc1cccc(CN2CCOc3ccc(CN4CCNC(=O)C4CC)cc3C2)c1` (stereo not drawn), the activation is -1.24%.

On to `CCN(CC)CCN1C(=O)C(=O)/C(=C(\O)c2ccc(Cl)cc2)C1c1ccc([N+](=O)[O-])cc1` (stereo not drawn), for which the activation was -0.703%.

In the case of `CC(=O)N1CCN(Cc2ccc3c(c2)CN(Cc2c[nH]c4ccccc24)CCO3)CC1`, the activation is 2.78%.

On to `COc1ccc2nc(/C(C#N)=C\c3c[nH]c4ccccc34)[nH]c2c1`, for which the activation was -0.394%.

For `O=S(=O)(NCc1csc(-c2cccnc2)n1)c1ccc2ccccc2c1`, the activation is 5.9% (active).

As to `CCCOc1ccccc1C1CC(=O)C2=C(C1)Nc1ccccc1N(C(C)=O)C2c1ccc(OC)cc1` (stereo not drawn), the activation is -0.237%.

For `COC(=O)Cn1ncc2c3ccccc3n(Cc3cccc(Cl)c3)c2c1=O`, the activation is 4.95% (active).

Consider `COCc1c(C(=O)N/N=C/c2cccc(F)c2)nnn1-c1nonc1N`, for which the activation was -0.56%.

For `CC(C)Nc1cc(N2CCC3(CC2)OCCO3)c2noc3c2c1C(=O)c1ccccc1-3`, the activation was 3.8%.

`Cc1ncc(CO)c(/C=N/NC(=O)c2cc3c(s2)CCC(C)C3)c1O` (stereo not drawn): the activation was -0.38%.

`CCN1CCN(Cc2cc([N+](=O)[O-])ccc2O)CC1`: the activation was -0.921%.

As for `Cc1ccc(-c2nnc(N3CCOCC3)c3ccccc23)cc1S(=O)(=O)N1CCCCC1`, the activation is -0.605%.

As to `O=S(=O)(c1ccc(F)cc1)N1CCN(Cc2ccccc2F)CC1`, the activation was 0.53%.

Consider `CCn1c(NCCO)nc2ccccc21`, for which the activation is 1.96%.

Take `CCOC(=O)c1cc2cc(-c3c(C)oc4cc(OC(C)=O)ccc4c3=O)ccc2o1`: the activation is 6.66% (active).

`COc1ccc(NS(=O)(=O)c2ccc(Cl)cc2)cc1`: the activation was 2.48%.

Turning to `O=C1OC(/C=C/c2cccc(Cl)c2Cl)=NC/1=C\c1cccc([N+](=O)[O-])c1`, the activation was 0.433%.

For `COC(=O)c1c(OCc2cccnc2)cc(=O)n2c1CCN(C(C)CSC)CC2` (stereo not drawn), the activation was 0.107%.

Regarding `CCc1ccc(S(=O)(=O)NCc2csc(-c3ccccc3)n2)cc1`, the activation is -1.08%.

In the case of `O=C(Cn1c(=O)n(Cc2ccccc2)c(=O)c2ccccc21)c1ccccc1`, the activation was 5.03% (active).

On to `CC(C)(C)c1ccc(S(=O)CC(O)CSc2nc(-c3cccs3)cc(-c3ccccc3)c2C#N)cc1` (stereo not drawn), for which the activation was 0.807%.

With `CC(C)c1ccc(Nc2nccn3c(-c4cccc(CO)c4)cnc23)cc1`, the activation is 7.31% (active).

`COc1cc(S(=O)(=O)NCCN2CCOCC2)ccc1Br`: the activation is -1.15%.

`O=C(Nc1cc(Oc2cccnc2)cc([N+](=O)[O-])c1)c1cc2nc(-c3ccc(F)cc3)cc(C(F)(F)F)n2n1`: the activation is 0.0201%.

Regarding `COc1ccc(-n2c(SCC(=O)c3ccccc3)nc3sc4c(c3c2=O)CCCC4)cc1`, the activation was -0.298%.

Regarding `C=CCn1c2ccccc2c2nnc(SC(CC)C(=O)Nc3nc(C)c(C(=O)OCC)s3)nc21` (stereo not drawn), the activation is -0.843%.

In the case of `COc1ccc(CCNc2nc(-c3ccccc3)nc3c2ncn3C2CCCCC2)cc1`, the activation is 0.405%.

Consider `O=C(Nc1ccc(S(=O)(=O)Nc2ncccn2)cc1)c1cncc(Br)c1`, for which the activation was -0.902%.

`O=C(N/N=C\C=C\c1ccccc1)c1ccccn1`: the activation was 8.89% (active).

Regarding `Cc1ccc(C(=O)Nc2ccc(N(C)C)cc2)cc1C`, the activation was -2.22%.

`Cc1ccsc1C(=O)OCc1nc2ccccc2s1`: the activation is -2.54%.

In the case of `CCc1cc2cc(OC)ccc2nc1SCC(=O)Nc1nccs1`, the activation is 0.182%.

`COc1ccccc1C(=O)N1CCNC(=O)C1CC(=O)Nc1ccc(Cl)cc1` (stereo not drawn): the activation was -1.89%.

`Oc1ccc(Cn2cc[nH]c2=S)cc1`: the activation was 8.86% (active).

Regarding `O=C(Cn1c(=O)n(Cc2ccc3c(c2)OCO3)c(=O)c2cccnc21)Nc1ccc(F)cc1`, the activation was -0.979%.

Turning to `CCOC(=O)c1cc2cc(-c3c(C(=O)OCC)oc4cc(O)cc(O)c4c3=O)ccc2o1`, the activation was 0.272%.

Regarding `COc1cccc(-c2nnc(SCC(=O)NCc3ccccc3)o2)c1`, the activation was -0.0263%.

As to `COc1ccc(CC(=O)Nc2ccc(C(=O)Nc3ccccc3C(=O)O)cc2)cc1`, the activation was 1.57%.

On to `CCC(CC)C(=O)Nc1cccc(C(=O)Nc2ccccc2C(=O)NC(C)C)c1`, for which the activation was 0.373%.

In the case of `COc1ccc(-c2cc(N)n(S(=O)(=O)c3ccc([N+](=O)[O-])cc3)n2)c(OC)c1`, the activation is -0.106%.

For `COc1cccc(/C=C2\C(=O)NC(=O)N(c3ccccc3Cl)C2=O)c1`, the activation is 1.26%.

In the case of `Cc1cccc(C(=O)OCC(=O)NC(=O)NCc2ccccc2)c1C`, the activation was 0.774%.

For the molecule `O=C(Nc1ccccc1)c1ccc2nc(Br)sc2c1`, the activation was -4.09%.

With `COc1ccc(CN(N=Nc2nonc2C)c2nonc2C)cc1`, the activation is -0.147%.

Regarding `O=C(Cn1c(NCCCO)nc2ccccc21)c1ccccc1`, the activation was -1.59%.

In the case of `CCOc1ccc(-n2c(C)cn3c4c(=O)n(CC(C)C)c(=O)n(C)c4nc23)cc1`, the activation is 0.368%.

Take `CCCc1cc(=O)[nH]c(Nc2cccc(O)c2)n1`: the activation was 0.777%.

On to `CC(C(=O)NC1CCCC1)n1c2ccccc2c2cn[nH]c(=O)c21` (stereo not drawn), for which the activation is 0.687%.

Take `O=C(CN(CC1CCCO1)C(=O)CNS(=O)(=O)c1ccccc1)NC1CCCCC1` (stereo not drawn): the activation was 0.636%.

Take `Cc1nc2cc(C(=O)NCc3ccc4c(c3)OCO4)ccc2n1-c1ccc(OCc2ccccc2)cc1`: the activation was 9.26% (active).

As for `COc1ccc(NC(=S)NCc2cc(C)n(C)n2)cc1OC`, the activation is 2.25%.

Regarding `CCCCN(C)CCCN(Cc1ccco1)C(=S)Nc1ccc(Cl)c(C)c1`, the activation was -0.264%.

As to `CCOc1ccccc1OCCCNCc1ccccc1`, the activation was 0.0114%.

`O=C(NCC1CCCO1)c1ccc(N2CC3CC(C2)c2cccc(=O)n2C3)c(NS(=O)(=O)c2ccc(Cl)cc2)c1` (stereo not drawn): the activation was -2.43%.

In the case of `O=C(CSc1ccc(F)cc1)Nc1cccc2ccccc12`, the activation was 7.44% (active).
